Pyk2 oligo antag = blocks oligomerization of human Pyk2 in cells; Q14289; Q293 cells, Pyk2 FERM NanoBiT luminescence; hits give low values; z-score (the deposit names both 25 µM and 10 µM); hit rate 0.83% among 99,000; AID 1347419;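 active means Z-score of -3 or lower, scaled per plate to the spread of control and sample wells; inactive means z-score above -3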;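 further: negative z-score means lost luminescence so less FERM oligomerization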
PLK1 PBD inh = Plk1 (human) PBD binding inhibition; inhibition, %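 (tested at about 20 µM)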; P53350; Plk1 PBD phosphopeptide binding, fluorescence polarization; hit rate 0.13% among 97,000; in the data active means inhibition above about 34%, passing the limit was not always enough
Target sequence (P53350 whole entry, looked up): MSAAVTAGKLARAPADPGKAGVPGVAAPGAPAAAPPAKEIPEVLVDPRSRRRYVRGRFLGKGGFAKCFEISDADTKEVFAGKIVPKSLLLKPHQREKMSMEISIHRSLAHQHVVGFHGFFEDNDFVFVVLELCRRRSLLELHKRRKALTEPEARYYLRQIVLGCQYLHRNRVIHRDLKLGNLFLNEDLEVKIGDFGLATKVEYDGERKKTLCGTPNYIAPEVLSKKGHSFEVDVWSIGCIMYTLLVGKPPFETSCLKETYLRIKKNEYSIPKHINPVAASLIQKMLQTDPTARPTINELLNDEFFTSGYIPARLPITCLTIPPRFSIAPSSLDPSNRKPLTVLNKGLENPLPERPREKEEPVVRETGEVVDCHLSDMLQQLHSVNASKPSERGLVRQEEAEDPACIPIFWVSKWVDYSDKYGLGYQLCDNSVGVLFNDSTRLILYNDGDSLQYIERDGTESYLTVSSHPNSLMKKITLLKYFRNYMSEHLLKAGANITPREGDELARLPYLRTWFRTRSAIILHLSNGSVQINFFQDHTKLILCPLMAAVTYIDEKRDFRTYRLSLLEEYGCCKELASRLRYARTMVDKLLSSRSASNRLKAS
PLK1 inh = blocks human PLK1 kinase activity; P53350; recombinant PLK1 kinase, TR-FRET peptide phosphorylation; inhibition, % at 10 µM; hit rate 0.53% among 97,000;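 active means inhibition of 50% or more in the single-concentration screen; inactive means inhibition below 50%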
NFkB transloc inh = blocks IL-1B driven NFkB nuclear translocation in HUVEC cells; inhibition, % at 2 µM; HUVEC IL-1B NFkB p65 nuclear translocation imaging; hit rate 0.43% among 94,000;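 active means inhibition above about 30% together with a positive call from visual inspection of the well image, limit read from the data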;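 further: nuclear over cytoplasmic p65 intensity ratio measured by imaging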
NFkB transloc pot = enhances IL-1B driven NFkB nuclear translocation. hit rate 0.3% among 94,000. HUVEC IL-1B NFkB p65 nuclear translocation imaging. activation, % at 2 µM. AID 819;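 active means activation above 40%, about the mean plus 3 SD, also judged a hit on visual image review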;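 further: percent activation is computed from the nuclear over cytoplasmic p65 intensity ratio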
IL1B cytotox = HUVEC cytotoxicity counter-screen, IL-1B stimulated; HUVEC cell count loss, Hoechst imaging; cell count reduction, % at 2 µM; hit rate 0.41% among 94,000;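 active means cell count reduction more than 3 SD above the screen-wide mean, cut at about 70% in these data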
Hits are given with their value; 0 = inactive; - = not tested or not shown; ! = not active in a repeat. Rows were chosen to be rich in hits. Some 2.2% of all compounds tested hit in one or more screens of this group.

SMILES	Pyk2 oligo antag	PLK1 PBD inh	PLK1 inh	NFkB transloc inh	NFkB transloc pot	IL1B cytotox
CCCC(=O)C1=C(O)C(C(=O)OC)C(C)(C)CC1=NC(C)(C)C (configuration not stated)	0	0	0	45.0	0	0
CNc1nc(Nc2ccc(C(C)=O)cc2)nc(OC(C(F)(F)F)C(F)(F)F)n1	-3.2	0	0	0	0	0
CC(C)C(=O)Nc1nc(-c2ccccc2)ns1	0	0	0	0	0	0
CCc1ccc(-n2c(SCc3c(C)noc3C)nnc2-c2ccncc2)cc1	0	0	0	0	67	0
O=C1CC(c2ccc(F)cc2)Cc2nc(NCC3CCCO3)ncc21 (configuration not stated)	0	0	0	47.9	0	0
Cc1ccccc1-n1c(SCC(=O)c2cc(C)n(C)c2C)nnc1-c1ccncc1	0	0	0	0	0	0
CCOC(=O)c1ccc(NC(=O)CCc2nc(-c3ccc(C)cc3)no2)cc1	0	0	64	0	0	0
Cc1ccc(CNc2ccc(N3CCOCC3)cc2)s1	0	0	0	0	0	0
COc1ccc(Nc2cc(C)nc(N3CCOCC3)n2)cc1	0	0	0	0	106.0	0
O=C1Nc2ccccc2/C1=N\c1sc2c(c1C(=O)Nc1ccccc1)CCCC2	0	0	0	0	0	0
CNC(=O)NC(=O)CSc1nc2cc(C(=O)OC)ccc2c(=O)n1-c1ccccc1	0	0	0	0	0	0
CC1CCCC/C1=N\NS(=O)(=O)c1ccc(Br)cc1 (configuration not stated)	0	0	0	0	0	0
CCC(=O)N/C(=N\OCc1ccc(F)cc1)c1nonc1NC(=O)CC	0	0	0	0	0	0
C=CCNC(=O)c1c2c(nc3ccccc13)-c1ccccc1CC2	0	0	0	0	0	0
CCN(CC)c1ccc2c(Cl)cc(=O)oc2c1	-	0	0	0	0	0
O=C(NC1(C(F)(F)F)C(=O)Nc2c1c(=O)[nH]c(=O)n2Cc1ccccc1)c1ccc(Cl)cc1 (configuration not stated)	0	0	0	31.9	0	0
COc1ccc(C(c2nnnn2Cc2ccccc2)N2CCN(c3nc4ccccc4s3)CC2)cc1OC (configuration not stated)	-3.82	0	0	0	0	0
COC(=O)C1=C(C)NC(=O)NC1c1cccc(OC)c1OCc1ccccc1 (configuration not stated)	0	0	0	0	0	0
O=C(CCCOc1ccc(Cl)cc1Cl)Nc1ccncc1	0	0	54	0	0	0
COc1ccc(C2CC(c3ccccc3)Nc3nc(NC(=O)c4cccs4)nn32)cc1 (configuration not stated)	-3.54	0	0	0	0	0
CCc1nc2ccc(C)cc2c(C(=O)NC2CCCCC2C)c1C (configuration not stated)	0	0	0	0	0	0
CCc1ccccc1N1CC23C=CC(O2)C(C(=O)OC)C3C1=O (configuration not stated)	-	0	57	-	-	-
CCCC(=O)Nc1nc2c(OC)ccc(OC)c2s1	-	0	62.7	-	-	-
COc1ccccc1-n1c(C)nnc1SCC(=O)Nc1cccc(C(C)=O)c1	0	0	0	96	0	80
CCOC(=O)c1cccc(NC(=O)CN(c2ccc(C)cc2)S(=O)(=O)c2c(C)n[nH]c2C)c1	-3.02	0	0	0	0	0
SMILES	Pyk2 oligo antag	PLK1 PBD inh	PLK1 inh	NFkB transloc inh	NFkB transloc pot	IL1B cytotox
CCCCn1c(=O)c(C(=O)c2ccccc2)nc2ccccc21	0	0	0	0	0	0
CCO/N=C(/C)c1c(O)c(C)c(-c2ccccc2)n(-c2ccccc2)c1=O	0	0	0	0	0	0
COc1ccc(-c2nnc(NC(=O)c3ccc(S(=O)(=O)N4CCCc5ccccc54)cc3)o2)cc1	-3.74	0	0	0	0	0
CC(Sc1nc2ccccc2n1C)C(=O)NC(c1ccccc1)c1ccccc1 (configuration not stated)	-4.04	0	0	0	0	0
O=C(Nc1ccccc1Sc1ccccc1)c1ccccc1F	0	0	0	0	0	0
O=c1[nH]c(=O)n(Cc2ccccc2)c2c1C(C(F)(F)F)(C(F)(F)F)N=C(c1ccco1)N2	-3.5	0	0	0	0	0
O=C(Nc1c(F)cccc1F)c1cnc(N2CCN(c3ccccn3)CC2)c2ccccc12	-3.6	0	0	0	0	0
O=C(O)CN1CCN(Cc2ccc(Cl)cc2)C1=O	0	-	-	-	-	-
CC(C)(C)NC(=O)C(c1cccs1)N(CC1CCCO1)C(=O)Cn1nnc(-c2cccs2)n1 (configuration not stated)	0	0	0	0	48	0
CSc1nc(N(C)NC(=O)c2ccc(Cl)cc2)c2ccccc2n1	0	0	0	34	0	0
COc1ccc(S(=O)(=O)N(n2c(C)nnc2-n2nc(C)cc2C)S(=O)(=O)c2ccc(OC)cc2)cc1	0	0	0	0	0	0
C=CCOC(=O)C1=C(C)NC(SC)=C(C#N)C1c1ccc(OCC)cc1 (configuration not stated)	-3.11	0	0	0	0	0
CC1CN(C(=O)C2CC2)C(C)CN1C(=O)C1CC1 (configuration not stated)	0	-	-	-	-	-
CCOC(=O)c1[nH]c2cc(OC)c(OC)cc2c1NC(=O)C(C)N1CCN(Cc2ccccc2)CC1 (configuration not stated)	0	0	0	32	0	0
CCOC(=O)C(=O)Nc1nnc(CCc2ccccc2)s1	0	0	0	0	0	0
CC(=O)c1cccc(-n2c(CCC(=O)O)ccc2-c2cccs2)c1	0	0	0	0	0	0
CCOc1ccc(C2=Nn3c(nnc3-c3ccc(OC)cc3)SC2)cc1	0	0	0	0	0	0
Cc1ccc(Cn2ccc(NC(=O)c3nn(C)cc3[N+](=O)[O-])n2)cc1	0	-	-	-	-	-
CCOCC(=O)Nc1nnc(COCC)s1	0	0	0	0	0	0
COc1cccc(NC(=O)CSc2nnc(Cc3cccs3)n2-c2ccc(C)cc2)c1	-3.2	0	0	0	0	0
COc1ccc2[nH]c(=O)c(CN(C(=O)c3cccnc3)c3ccccc3)cc2c1	0	0	0	0	67	0
COc1ccccc1-c1nnc(SCC(=O)Nc2ccc(S(N)(=O)=O)cc2)n1C	0	0	0	0	0	0
Nn1c(SCC(=O)N2CCN(S(=O)(=O)c3ccc(Cl)cc3)CC2)nnc1-c1cccs1	0	0	0	0	0	0
COc1ccc(C(C)=O)cc1CSc1nnc(-c2ccc(Cl)cc2)n1-c1ccccc1	0	0	0	0	0	0
CCOC(=O)N1CCC(NC(=O)c2cccc3c2C(=O)N(c2ccc(OC)cc2)C3)CC1	-	0	0	0	0	0
SMILES	Pyk2 oligo antag	PLK1 PBD inh	PLK1 inh	NFkB transloc inh	NFkB transloc pot	IL1B cytotox
Cc1noc(C)c1CSc1nnc(-c2c[nH]c3ccccc23)n1-c1ccc(Cl)cc1	0	0	0	0	0	0
CN(C)S(=O)(=O)N(CC(=O)Nc1ccccc1F)c1ccccc1	0	0	0	0	0	78.8
COc1ccc(S(=O)(=O)N(CC(=O)N/N=C/c2cccs2)c2cc(C)cc(C)c2)cc1OC	-3	0	0	0	0	0
COc1ccc(OC)c(-n2c(-c3ccc(C)cc3)n[nH]c2=S)c1	0	0	0	0	0	88.2
CCOc1ccc(C(=O)OCCN(C)C)cc1	0	0	0	0	58	0
O=C(CS(=O)(=O)c1c[nH]c2ccccc12)NC1CCCCC1	-	0	0	0	0	0
C=CCOC(=O)C1=C(C)NC(C)=C(C(=O)OCC=C)C1c1ccc(O)cc1	-3.46	-	-	-	-	-
